According to PubChem BioAssay (Tox21):
Records with an inconclusive call do not appear. Calls of active or inactive are those of the source. Unless noted, calls follow the shape of the full dose curve.

Legend:
[1] = Nuclear factor erythroid 2-related factor 2/antioxidant responsive element (Nrf2/ARE) small molecule agonists: qHTS cell viability counter screen in human keratinocytes (AID 1919968; active = well fitted curve in the direction sought with a large enough effect in the repeat runs; an effect the other way counts as inactive or inconclusive; also: nearly all actives have a fitted effect of over 55% in size; also: potency is read from the fitted curve at half-maximal effect)
In short: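 Cytotoxicity was multiplexed with the Nrf2/ARE luciferase assay in the same wells. Stably transfected HaCaT keratinocytes were treated with test compounds for 23 h at 37 C. Cell viability was then measured by CellTiter-Fluor fluorescence.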

[2] = Nuclear factor erythroid 2-related factor 2/antioxidant responsive element (Nrf2/ARE) small molecule agonists: luciferase reporter gene qHTS assay in human keratinocytes (AID 1919969); also: nearly all actives have a fitted effect of over 35% in size
[3] = target: Gonadotropin-releasing hormone receptor (Homo sapiens) (UniProt P30968); assay: Human gonadotropin-releasing hormone receptor (GnRHR) small molecule agonists, calcium flux assay in GnRHR-HEK293 cells (AID 1920063); also: nearly all actives have a fitted effect of over 35% in size
In short: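 Agonist activity was measured as intracellular calcium flux in HEK293 cells engineered to stably express human GnRHR. After dye loading for 1 hour at 37 C, compounds in DMSO were added and fluorescence was followed for 3 minutes.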

[4] = target: KiSS-1 receptor (Homo sapiens) (UniProt Q969F8); assay: Human kisspeptin (KISS1R) small molecule agonists, calcium flux assay in KISS1R-HEK293 cells (AID 1920064; active = well fitted curve in the direction sought with a large enough effect in the repeat runs; an effect the other way counts as inactive or inconclusive)
In short: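 Agonist activity is monitored as intracellular calcium rise in engineered HEK293 cells carrying human KISS1R. Cells are dye-loaded for 1 h at 37 C before compound addition, and fluorescence is recorded for 3 min.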

[5] = G protein-coupled receptor (GPCR) small molecule agonists, calcium flux assay: HEK293 wild type cell line counter screen (AID 1920065)
In short: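 Seed cells, incubate 18 h (37 C, 5% CO2); add calcium dye, 1 h at 37 C; pin-transfer compounds, ATP control or DMSO; read fluorescence 480/540 nm each second for 3 min.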

[6] = p53 small molecule agonists, cell-based qHTS assay with human liver microsomes (AID 1963577)
In short: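 p53RE-bla cells, 4,000/well, compound added after 5 h, with human liver microsomes 0.5 mg/mL and NADPH 0.5 mg/mL final; 16 h at 37 C, then LiveBLAzer 2 h RT, fluorescence.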

[7] = p53 small molecule agonists, cell-based qHTS assay with rat liver microsomes (AID 1963578)
In short: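 p53RE-bla cells, 4,000/well, pre-incubated 5 h, then given compounds plus rat liver microsomes (0.5 mg/mL final) and NADPH (0.5 mg/mL final). Incubation 16 h at 37 C; beta-lactamase reporter read by LiveBLAzer fluorescence after 2 h at room temperature.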

[8] = p53 small molecule agonists, cell-based qHTS assay with human liver microsomes: qHTS cell viability counter screen (AID 1963579); also: nearly all actives have a fitted effect of over 45% in size
In short: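 p53RE-bla cells, 4,000/well, dosed 5 hours after plating, with human liver microsomes (0.5 mg/mL final) plus NADPH (0.5 mg/mL final), 16 hours at 37 C. Viability read as CellTiter-Glo luminescence after 30 min at room temperature.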

[9] = p53 small molecule agonists, cell-based qHTS assay with rat liver microsomes: qHTS cell viability counter screen (AID 1963580); also: nearly all actives have a fitted effect of over 45% in size
In short: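 After the beta-lactamase ratio was read, CellTiter-Glo was added to the same wells and luminescence measured at 30 min; cells had been treated 16 h at 37 C with compounds, rat liver microsomes and NADPH (0.5 mg/mL final each).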

[10] = p53 small molecule agonists, cell-based qHTS assay: qHTS cell viability counter screen (AID 1963581); also: nearly all actives have a fitted effect of over 45% in size
In short: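 Viability was counter-screened in parallel with the p53 agonist reporter by measuring intracellular ATP luminescence in the same HCT-116 p53RE-bla wells after 16 h compound treatment at 37 C.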

[11] = p53 small molecule agonists, cell-based qHTS assay (AID 1963582; active = well fitted activation curve with a large enough effect in the signal ratio in the repeat runs, not every such curve was filed as active; the % refers to the signal ratio)
In short: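 Cells carrying a p53-responsive bla reporter are treated with test compounds for 16 h at 37 C; beta-lactamase activity is then detected with LiveBLAzer B/G FRET substrate after 2 h at room temperature.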

[12] = target: 5-hydroxytryptamine receptor 2A (Homo sapiens) (UniProt P28223); assay: 5-hydroxytryptamine receptor 2A (HTR2A) small molecule antagonists, cell-based qHTS assay (AID 1963586); also: nearly all actives have a fitted effect of over 45% in size
In short: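 CHO cells stably expressing human HTR2A were plated for 18 h at 37 C, then loaded with calcium dye for 1 h. Compounds were preincubated 5 min at room temperature before DOI (4 nM solution) was added. Kinetic fluorescence was read for 3 min.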

[13] = target: 5-hydroxytryptamine receptor 2A (Homo sapiens) (UniProt P28223); assay: 5-hydroxytryptamine receptor 2A (HTR2A) small molecule agonists, cell-based qHTS assay (AID 1963587); also: nearly all actives have a fitted effect of over 30% in size
In short: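 CHO cells stably expressing human HTR2A, plated 18 h, loaded with calcium dye 1 h at 37 C. Agonist mode: compounds added and intracellular calcium fluorescence recorded kinetically for 2 min at 1 sec intervals.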

[14] = target: Muscarinic acetylcholine receptor M1 (Homo sapiens) (UniProt P11229); assay: Cholinergic receptor muscarinic 1 (CHRM1) small molecule antagonists, cell-based qHTS assay (AID 1963588); also: nearly all actives have a fitted effect of over 40% in size
In short: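 Compounds were tested at 15 concentrations in three independent runs. Dye-loaded CHRM1-CHO cells were exposed 5 min at room temperature before stimulation by acetylcholine added at 50nM. Intracellular calcium was read kinetically on FDSS for 3 min.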

[15] = target: Beta-2 adrenergic receptor (Homo sapiens) (UniProt P07550); assay: Adrenergic beta2 receptor (ADRB2) small molecule antagonists, cell-based qHTS assay (AID 1963592); also: series mostly up to about 92 µM; nearly all actives have a fitted effect of over 50% in size
In short: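 Assay format: CHO-ADRB2 cells, 18-20hr seeding at 37C/5% CO2, then compound plus 1nM isoproterenol agonist mix for 0.5hr RT. Homogeneous time-resolved fluorescence cAMP detection after 1hr, expressed as 665/615 nm ratio.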

[16] = target: D(2) dopamine receptor (Homo sapiens) (UniProt P14416); assay: Dopamine D2 receptor (DRD2) small molecule agonists, cell-based qHTS assay (AID 1963594); also: nearly all actives have a fitted effect of over 35% in size
In short: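 HEK293 cells stably expressing human DRD2, pre-treated with PDE inhibitor Ro20-1724 (0.1 mM final) and compound 10 min at room temperature, then stimulated with NKH477 (200nM […]) for 30 min. cAMP read by HTRF (665/620 nm).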

[17] = target: Muscarinic acetylcholine receptor M1 (Homo sapiens) (UniProt P11229); assay: Cholinergic receptor muscarinic 1 (CHRM1) small molecule agonists, cell-based qHTS assay (AID 1963589); also: nearly all actives have a fitted effect of over 35% in size
In short: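 Cells were plated and incubated 18 h at 37 C/5% CO2, loaded with calcium dye for 1 h at 37 C, then treated with compounds in DMSO. Fluorescence was recorded kinetically at 1 sec intervals.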

[18] = cAMP Responsive Elements (CRE) small molecule agonists, cell-based qHTS assay (AID 1963590)
In short: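 Cells carrying a CRE-driven beta-lactamase reporter (HEK 293T) are seeded, incubated overnight (18 h), and treated with test compounds for 3 h at 37 C; reporter activity is then detected with a FRET substrate after 2 h at room temperature.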

[19] = cAMP Responsive Elements (CRE) small molecule antagonists, cell-based qHTS assay (AID 1963591; active = well fitted inhibition curve with a large enough effect in the signal ratio in the repeat runs, not every such curve was filed as active; the % refers to the signal ratio)
In short: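 Cells (CRE-bla HEK 293T, DMEM with 10% dialyzed FBS and 25 mM HEPES) are seeded and incubated 18 h. Compounds are added with NKH477 agonist at 0.25 uM final for 3 h, then FRET substrate for 2 h.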

[20] = target: D(2) dopamine receptor (Homo sapiens) (UniProt P14416); assay: Dopamine D2 receptor (DRD2) small molecule antagonists, cell-based qHTS assay (AID 1963595; active = well fitted inhibition curve with a large enough effect in the signal ratio in the repeat runs, with a control signal flat; the % refers to the signal ratio)
In short: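 HTRF cAMP read-out at 665 and 620 nm emission (340 nm excitation). Antagonist mode: compounds were tested against 12 nM quinpirole in DRD2-HEK293 cells, with 200 nM NKH477 raising cAMP and 0.1 mM Ro20-1724 blocking its breakdown.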
% is scaled to controls: 0 for no effect and ±100 for the full control effect.

Chain of Beta-2 adrenergic receptor (Homo sapiens) (P07550 whole entry, looked up): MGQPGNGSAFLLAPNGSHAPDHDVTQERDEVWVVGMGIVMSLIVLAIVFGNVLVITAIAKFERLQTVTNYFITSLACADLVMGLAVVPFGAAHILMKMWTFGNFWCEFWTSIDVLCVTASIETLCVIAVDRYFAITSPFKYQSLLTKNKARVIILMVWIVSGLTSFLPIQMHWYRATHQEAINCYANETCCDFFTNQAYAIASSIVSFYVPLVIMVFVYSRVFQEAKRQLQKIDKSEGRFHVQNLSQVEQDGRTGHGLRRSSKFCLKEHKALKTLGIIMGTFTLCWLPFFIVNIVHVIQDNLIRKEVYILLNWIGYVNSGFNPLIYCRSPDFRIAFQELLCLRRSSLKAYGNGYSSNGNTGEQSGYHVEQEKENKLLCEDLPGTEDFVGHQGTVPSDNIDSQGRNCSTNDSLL
Chain of 5-hydroxytryptamine receptor 2A (Homo sapiens) (P28223 whole entry, looked up): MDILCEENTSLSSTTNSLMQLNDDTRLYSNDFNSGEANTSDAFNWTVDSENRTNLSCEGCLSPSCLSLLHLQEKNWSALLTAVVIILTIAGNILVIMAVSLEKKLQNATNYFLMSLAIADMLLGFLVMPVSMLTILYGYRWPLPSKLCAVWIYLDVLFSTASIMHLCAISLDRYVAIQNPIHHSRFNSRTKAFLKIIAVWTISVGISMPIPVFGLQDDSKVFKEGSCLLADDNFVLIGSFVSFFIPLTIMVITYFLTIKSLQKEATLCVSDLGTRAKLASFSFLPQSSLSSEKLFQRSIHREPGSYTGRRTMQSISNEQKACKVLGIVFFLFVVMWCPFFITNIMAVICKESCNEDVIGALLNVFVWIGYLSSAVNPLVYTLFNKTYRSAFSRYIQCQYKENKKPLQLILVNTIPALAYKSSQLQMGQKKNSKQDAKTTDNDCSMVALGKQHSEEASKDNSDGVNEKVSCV
Chain of KiSS-1 receptor (Homo sapiens) (Q969F8 whole entry, looked up): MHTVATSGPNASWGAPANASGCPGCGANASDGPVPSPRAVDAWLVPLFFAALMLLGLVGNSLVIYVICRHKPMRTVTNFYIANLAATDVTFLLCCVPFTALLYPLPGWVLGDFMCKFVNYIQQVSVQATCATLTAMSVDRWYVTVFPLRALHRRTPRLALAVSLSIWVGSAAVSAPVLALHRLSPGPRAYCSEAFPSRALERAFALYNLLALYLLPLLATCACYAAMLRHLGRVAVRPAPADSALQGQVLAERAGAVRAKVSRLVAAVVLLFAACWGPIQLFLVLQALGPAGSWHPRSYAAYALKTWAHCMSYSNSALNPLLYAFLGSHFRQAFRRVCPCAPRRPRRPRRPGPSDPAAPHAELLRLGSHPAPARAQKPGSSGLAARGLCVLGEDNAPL
Chain of Muscarinic acetylcholine receptor M1 (Homo sapiens) (P11229 whole entry, looked up): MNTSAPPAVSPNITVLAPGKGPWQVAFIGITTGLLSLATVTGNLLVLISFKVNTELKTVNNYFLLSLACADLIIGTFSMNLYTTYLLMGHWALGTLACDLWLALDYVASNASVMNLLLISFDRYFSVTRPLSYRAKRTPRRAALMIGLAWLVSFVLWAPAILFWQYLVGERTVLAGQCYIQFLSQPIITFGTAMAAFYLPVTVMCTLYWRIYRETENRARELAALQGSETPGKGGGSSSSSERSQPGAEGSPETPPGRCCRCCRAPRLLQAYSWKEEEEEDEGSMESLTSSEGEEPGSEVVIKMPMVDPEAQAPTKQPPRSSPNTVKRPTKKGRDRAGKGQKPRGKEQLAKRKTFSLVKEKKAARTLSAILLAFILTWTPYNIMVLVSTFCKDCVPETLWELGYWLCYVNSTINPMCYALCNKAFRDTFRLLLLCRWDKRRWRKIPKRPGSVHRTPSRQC
Chain of D(2) dopamine receptor (Homo sapiens) (P14416 whole entry, looked up): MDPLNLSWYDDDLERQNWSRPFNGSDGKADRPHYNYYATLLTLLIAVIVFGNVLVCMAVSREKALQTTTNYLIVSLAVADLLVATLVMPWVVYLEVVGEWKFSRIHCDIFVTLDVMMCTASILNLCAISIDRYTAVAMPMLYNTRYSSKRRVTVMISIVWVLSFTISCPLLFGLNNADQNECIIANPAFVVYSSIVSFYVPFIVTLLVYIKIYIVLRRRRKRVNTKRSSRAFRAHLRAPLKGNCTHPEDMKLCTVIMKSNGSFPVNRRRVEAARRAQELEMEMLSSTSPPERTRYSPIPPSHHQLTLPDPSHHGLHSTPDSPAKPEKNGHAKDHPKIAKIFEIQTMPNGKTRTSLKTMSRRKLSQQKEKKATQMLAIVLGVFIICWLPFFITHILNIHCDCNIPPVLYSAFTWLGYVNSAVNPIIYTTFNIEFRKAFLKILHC
Chain of Gonadotropin-releasing hormone receptor (Homo sapiens) (P30968 whole entry, looked up): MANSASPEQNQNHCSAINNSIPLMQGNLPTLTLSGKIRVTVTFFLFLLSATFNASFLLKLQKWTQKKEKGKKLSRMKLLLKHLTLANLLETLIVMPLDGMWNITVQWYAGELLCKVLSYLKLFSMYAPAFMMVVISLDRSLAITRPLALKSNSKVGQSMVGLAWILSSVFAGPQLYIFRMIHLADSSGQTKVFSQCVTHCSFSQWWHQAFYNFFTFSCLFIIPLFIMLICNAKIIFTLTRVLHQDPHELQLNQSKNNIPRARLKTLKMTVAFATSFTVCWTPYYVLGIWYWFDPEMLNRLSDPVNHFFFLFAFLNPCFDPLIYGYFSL

CCCCc1ccc2c(n1)[C@@H](c1ccc(OC)cc1C[C@H](C)C(=O)O)[C@H](C(=O)O)[C@H]2c1ccc2c(c1)OCO2
inactive: Potency [1] | Potency [2] | Potency [3] | outcome [4] | outcome [5] | Potency [6] | Potency [7] | Potency [8] | Potency [9] | Potency [10] | Potency [11] | Potency [12] | Potency [13] | Potency [14] | Potency [15] | Potency [16]

CC(CC(=O)O)CC(C)(C)C (stereo not drawn)
inactive: Potency [1] | Potency [2] | Potency [3] | outcome [4] | outcome [5] | Potency [6] | Potency [7] | Potency [8] | Potency [9] | Potency [10] | Potency [11] | Potency [12] | Potency [13] | Potency [17] | Potency [18] | Potency [19] | Potency [15] | Potency [20]

CCCCOC(=O)C(C)O (stereo not drawn)
inactive: Potency [1] | Potency [2] | Potency [3] | outcome [4] | outcome [5] | Potency [6] | Potency [7] | Potency [8] | Potency [9] | Potency [10] | Potency [11] | Potency [12] | Potency [13] | Potency [17] | Potency [18] | Potency [15] | Potency [16] | Potency [20]

COCCOCC(OC)OC
inactive: Potency [1] | Potency [2] | Potency [3] | outcome [4] | outcome [5] | Potency [6] | Potency [7] | Potency [8] | Potency [9] | Potency [10] | Potency [11] | Potency [12] | Potency [13] | Potency [17] | Potency [18] | Potency [19] | Potency [15] | Potency [16]

CC(C)C(=O)OCC(C)(C)C(O)C(C)C (stereo not drawn)
inactive: Potency [1] | Potency [2] | Potency [3] | outcome [4] | outcome [5] | Potency [6] | Potency [7] | Potency [8] | Potency [9] | Potency [10] | Potency [11] | Potency [12] | Potency [13] | Potency [17] | Potency [18] | Potency [19] | Potency [15] | Potency [16] | Potency [20]

C[N+]1(CC2COC(c3ccccc3)(c3ccccc3)O2)CCCCC1 (stereo not drawn)
inactive: activity change, negative = cytotoxicity [1] -0.244% [at 19 µM] | activity, positive = activation [2] -7.02% [at 19 µM] | activity change [3] -0.634% [at 11.8 µM, hits give high values] | activation [4] -1.44% [at 15.8 µM] | activation [5] 0.724% [at 11.8 µM] | activation [6] 0.35% [at 13.5 µM] | activation [7] -0.64% [at 13.6 µM] | activity change, negative = cytotoxicity [8] -12% [at 13.5 µM] | activity change, negative = cytotoxicity [9] 4.65% [at 13.5 µM] | activity change, negative = cytotoxicity [10] -20.9% [at 13.5 µM] | activation [11] 0.97% [at 13.5 µM] | activity, negative = inhibition [12] -7.46% [at 12.7 µM] | activation [13] -9.9% [at 15.9 µM] | activation [17] 10.6% [at 15.8 µM] | activation [18] -0.37% [at 19 µM] | activity change, negative = inhibition [19] 1.85% [at 18.9 µM] | activity change, negative = inhibition [15] -7.43% [at 19 µM] | activation [16] -6.08% [at 19 µM] | activity change, negative = inhibition [20] 7.28% [at 18.9 µM]

N#C/C(=C1\SCC(c2ccccc2Cl)S1)n1ccnc1 (stereo not drawn)
inactive: Potency [1] | Potency [2] | Potency [3] | outcome [4] | outcome [5] | Potency [6] | Potency [7] | Potency [8] | Potency [9] | Potency [10] | Potency [11] | Potency [12] | Potency [13] | Potency [17] | Potency [18] | Potency [19] | Potency [15] | Potency [16] | Potency [20]

CN1C(=O)c2ccc([N+](=O)[O-])cc2C1=O
inactive: Potency [1] | Potency [2] | Potency [3] | outcome [4] | outcome [5] | Potency [6] | Potency [7] | Potency [8] | Potency [9] | Potency [10] | Potency [11] | Potency [12] | Potency [13] | Potency [17] | Potency [19] | Potency [20]

C[C@@H]1CN(CCCn2c3ccccc3c3ccccc32)C[C@H](C)N1
active: Potency [1] 26.6 µM
inactive: Potency [2] | Potency [3] | outcome [4] | outcome [5] | Potency [6] | Potency [7] | Potency [8] | Potency [9] | Potency [10] | Potency [11] | Potency [12] | Potency [14] | Potency [17] | Potency [20]
